Bioassay records: PubChem, National Center for Advancing Translational Sciences (NCATS)
Mm-Cpn inhibitor = Inhibitors of TCP-1 ring complex (TRiC) of Methanococcus maripaludis (MmCpn): qHTS; Chaperonin Mm-Cpn (Methanococcus maripaludis); purified Mm-Cpn ATPase, ADP Transcreener TR-FRET; Potency, µM (titrated, usually from 76.9 µM), actives largely listed as inhibitors; 330,000 compounds, 0.031% hits; AID 504842, 2011; note: nearly all actives have a fitted effect of over 80% in size
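Measured: ADP formation by purified Mm-CPN. Conditions: 25 nM protein, 10 uM ATP, Tris pH 7.4 with Mg2+, K+ and DTT, 37°C for 30 min. Detection: Transcreener HTRF after 30 min at room temperature.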
aSyn yeast inh = qHTS of alpha-syn Inhibitors; Yeast expressing alpha-synuclein, growth rescue, BacTiter-Glo, 24 h; Potency, µM (series often up to 46.1 µM), actives largely listed as activators; 370,000 compounds, 0.14% hits; AID 652106, 2013; note: nearly all actives have a fitted effect of over 65% in size
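Screening used galactose-induced yeast with toxic alpha-synuclein levels, exposed to compound for 24 hr at 30 deg C. Cell growth, read with BacTiter-Glo luminescence, gave the measured signal.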
ClpP mod = qHTS Assay for Activators of ClpP; ATP-dependent Clp protease proteolytic subunit (Bacillus subtilis (strain 168)), P80244; purified B. subtilis ClpP, FRET peptide cleavage, 20 min; Potency, µM (series often up to 57.5 µM); 340,000 compounds, 1.9% hits; active = well fitted falling curve with a large enough effect; inconclusive = small, poorly fitted or top-dose-only effect; inactive = no such curve, though single readings can be large or run the other way; note: the source files actives as falling curves though it sought activators and does not explain the sign; nearly all actives have a fitted effect of over 65% in size
Target sequence (P80244 whole entry, looked up): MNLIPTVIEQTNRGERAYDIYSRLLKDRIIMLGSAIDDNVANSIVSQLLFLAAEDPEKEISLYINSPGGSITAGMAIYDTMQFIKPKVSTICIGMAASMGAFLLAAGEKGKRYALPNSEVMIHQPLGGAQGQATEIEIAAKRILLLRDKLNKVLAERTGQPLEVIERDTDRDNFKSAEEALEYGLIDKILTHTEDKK
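Purified B. subtilis ClpP, 10 microg/mL final in Tris/HCl pH8 with KCl, BSA, glycerol and Tween-20, cleaved an Abz/nitrotyrosine-quenched decapeptide. Fluorescence (ex 320, em 430) was read at 0 and 20 min at room temperature. Delta was normalized to 5.8 microM ADEP and DMSO/no-enzyme controls.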
TDP-43 yeast inh = qHTS of TDP-43 Inhibitors | TDP-43 expressing yeast growth rescue, BacTiter-Glo, 24 h | Potency, µM (top dose mostly 46.1 µM), most hits filed as activators | 410,000 compounds, 1.8% hits | AID 652104, 2013; note: nearly all actives have a fitted effect of over 50% in size
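Galactose-induced TDP-43 yeast, OD600=0.02, compound pinned; 24 hr, 30 deg C; BacTiter-Glo luminescence for growth. Inhibitors of TDP-43 toxicity read as activators.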
Abeta yeast res = qHTS for compounds that reverse cellular toxicity of Amyloid beta (A-beta) peptide in yeast: Primary Screen; Potency, µM (top dose mostly 46.1 µM), usual class: activators; yeast expressing A-beta42, growth rescue, OD600, 48 h; response scale: 0% DMSO, 100% iron-clioquinol control; 410,000 compounds, 0.063% hits; note: nearly all actives have a fitted effect of over 55% in size
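Growth rescue measured by 600 nm absorbance after 48 h yeast culture at 30 C with compound. Values normalized between DMSO and an equimolar ferric chloride plus clioquinol control.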
FUS suppressor = qHTS for Suppressors of FUS Proteinopathy: Primary screen using FUS-linked yeast assay. 390,000 compounds, 0.24% hits. S. cerevisiae FUS-expressing, growth rescue, OD600, 24 h. Potency, µM (highest dose often 76.6 µM), usual class: activators; note: nearly all actives have a fitted effect of over 55% in size
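Quantitative HTS measuring growth restoration of FUS-toxic yeast. Galactose-induced cells (OD 0.005) were exposed 24hr at 30C to compounds at several concentrations, then absorbance at 600 nm was recorded.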
Each line names hits and unclear results; the compound was inactive in the other large screens. Only some compounds are listed: those with a hit (about 3.6% of all), similar ones and a draw of the others. Unless noted, calls come from the whole dose curve; as a rule, active = well fitted curve in the direction sought with a large enough effect; inconclusive = small, poorly fitted or top-dose-only effect, or another doubt; inactive = no such curve, though single readings can be large; an effect the other way counts as inactive or inconclusive.

c1ccc(-c2cc3ccccc3nc2N2CCCC2)cc1	ClpP mod 28µM
Cc1ccc(CN2C(=O)C(Cc3ccccc3)Nc3ncnc(N4CCN(c5ccccc5)CC4)c32)cc1 (stereo not drawn)	FUS suppressor 25µM
Cc1ccc(/C=C/c2ccc(=O)n(Cc3ccc(F)cc3)n2)cc1	TDP-43 yeast inh inconclusive (no result: ClpP mod)
CC1CC(C)CN(C(=O)c2ccc(-c3ccc([N+](=O)[O-])cc3)o2)C1 (stereo not drawn)	TDP-43 yeast inh 14µM
COc1cccc(CNc2nc3cc(-c4cccc(Cl)c4)sc3c(=O)n2C)c1	ClpP mod 20µM (no result: Mm-Cpn inhibitor)
CN(C)c1ccc(/C=C/c2cccc3ccccc23)cc1	none (no result: Mm-Cpn inhibitor, TDP-43 yeast inh, Abeta yeast res, FUS suppressor)
COc1ccc2c(c1)CCc1sc(NC(=O)c3ccc(C)cc3)nc1-2	ClpP mod 35.5µM
Cc1cc(C(=O)NCc2ccc3c(c2)OCO3)ccc1[N+](=O)[O-]	TDP-43 yeast inh 18µM, Abeta yeast res inconclusive
COc1ccccc1CNc1nc2cc(-c3ccccc3C)sc2c(=O)n1C	aSyn yeast inh inconclusive, ClpP mod inconclusive, TDP-43 yeast inh 20µM (no result: Mm-Cpn inhibitor)
CCn1c2ccccc2c2nc3ccccc3nc21	TDP-43 yeast inh 10µM
CCOC(=O)c1[nH]c2ccc(OCC)cc2c1NC(=O)CN1CCC2(CC1)OCCO2	ClpP mod 25µM
COc1ccc(-c2[nH]c(-c3ccc(O)cc3)nc2-c2ccccc2)cc1	ClpP mod 7.9µM (no result: Mm-Cpn inhibitor, aSyn yeast inh)
COCCn1c(SCC(=O)NNC(=O)c2ccc(OC)c(OC)c2)nc2ccccc2c1=O	none (no result: ClpP mod)
CCOC(=O)c1scc(-c2ccc(C)cc2)c1S(=O)(=O)N1CCN(c2ccccc2F)CC1	none (no result: Mm-Cpn inhibitor, aSyn yeast inh)
O=C(O)CSc1nc2ccccc2nc1N1CCCCC1	TDP-43 yeast inh 20µM (no result: Mm-Cpn inhibitor, aSyn yeast inh)
O=C(NCc1cnc2ccccn12)C1CCC(=O)N(Cc2cccc(F)c2)C1 (stereo not drawn)	ClpP mod 15.8µM
Cc1ccc2cc3cc(C(=O)NCc4ccco4)oc3nc2c1	ClpP mod 14µM
NC(=O)c1cc(S(=O)(=O)NCC2CCC(C(=O)Nc3cccc(Cl)c3)CC2)cs1 (stereo not drawn)	none (no result: Mm-Cpn inhibitor, aSyn yeast inh)
CCOC(=O)c1cc(Br)c(=O)n2ccccc12	Mm-Cpn inhibitor 28.2µM (no result: FUS suppressor)
Cc1ccc2oc(=O)c3cc(C(=O)Nc4ccc(F)cc4F)sc3c2c1	none (no result: Mm-Cpn inhibitor, aSyn yeast inh)
CN1CCc2c(sc3nc(SCC(=O)N4CCCCC4)n(-c4ccccc4)c(=O)c23)C1	aSyn yeast inh 5.6µM
CCOC(=O)c1c(CSc2ccc(C)cc2)oc2ccc(O)cc12	TDP-43 yeast inh 22.4µM
O=C1c2ccccc2CCC12N=NCC2c1ccc(Br)cc1 (stereo not drawn)	TDP-43 yeast inh 12.6µM (no result: aSyn yeast inh)
COC(=O)c1ccc(C(=O)OC)c(NC(=O)COC(=O)C2CCCCC2)c1	ClpP mod inconclusive
CCN(CC)C(=O)c1cccc(-c2csc(C(C)(O)c3ccc(F)c(F)c3)n2)c1 (stereo not drawn)	TDP-43 yeast inh 14µM, FUS suppressor inconclusive (no result: Mm-Cpn inhibitor)
CCOc1ccc(Nc2nc(C)c(NC(=O)c3cccc(F)c3)c(Nc3ccc(OCC)cc3)n2)cc1	none (no result: Mm-Cpn inhibitor, aSyn yeast inh)
O=C(c1ccco1)n1nc(-c2ccccc2)nc1NCc1ccco1	none
O=C(Nc1ccccc1)N1CCN(c2ccccc2)CC1	TDP-43 yeast inh 8.91µM (no result: Mm-Cpn inhibitor)
CCN1C(=O)[C@@H]2[C@@H](c3ccc(-c4ccc(OC)cc4)cc3)N3CCCC[C@@]3(C(=O)OC)[C@@H]2C1=O	none
CS(=O)(=O)c1ccccc1C(=O)Nc1ccc(-c2nc3ccccc3[nH]2)cc1	none (no result: Abeta yeast res)
Cc1cccc(NC(=O)c2cccnc2)c1	none
Cc1nn(-c2ccccc2)c2sc(C(=O)O)cc12	TDP-43 yeast inh inconclusive
C=CCn1c(SCc2ccc(C#N)cc2)nnc1-c1cccc(Cl)c1	TDP-43 yeast inh 14µM
Cc1ccccc1S(=O)(=O)NC(=O)C1(C)CCN1C(=O)c1ccccc1CCc1ccccc1 (stereo not drawn)	TDP-43 yeast inh 35µM, FUS suppressor inconclusive (no result: Mm-Cpn inhibitor)
